Bioassay records (PubChem BioAssay)
Shown are actives, neighbours in structure and some others; about 11% of the full set was active somewhere.
JMJD2E inh = qHTS Assay for Inhibitors of Human Jumonji Domain Containing 2E (JMJD2E); Lysine-specific demethylase 4E (Homo sapiens), B2RXH2; JMJD2E catalytic domain, FDH-coupled NADH fluorescence (FDH is formaldehyde dehydrogenase); Potency, µM (highest dose often 57.1 µM), for inactives: top-dose activity change, negative = inhibition, actives largely listed as inhibitors; actives 1.6% (n = 230,000);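 note: potency is the fitted concentration of half-maximal effect; 0% = wells with enzyme and -100% = buffer wells without enzyme; nearly all actives have a fitted effect of over 50% in size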
Target sequence (B2RXH2 1-337 limits assumed): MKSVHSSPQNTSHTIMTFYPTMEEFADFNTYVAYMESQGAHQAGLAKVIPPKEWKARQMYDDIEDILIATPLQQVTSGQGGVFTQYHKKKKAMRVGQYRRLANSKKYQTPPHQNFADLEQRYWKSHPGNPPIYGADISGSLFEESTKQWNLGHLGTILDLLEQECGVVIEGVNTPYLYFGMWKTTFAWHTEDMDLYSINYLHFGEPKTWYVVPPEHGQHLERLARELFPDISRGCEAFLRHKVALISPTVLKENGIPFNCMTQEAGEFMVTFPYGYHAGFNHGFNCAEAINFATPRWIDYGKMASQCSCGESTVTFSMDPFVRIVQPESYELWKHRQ
ALDH1A1 block = qHTS Assay for Inhibitors of Aldehyde Dehydrogenase 1 (ALDH1A1); Potency, µM (series often up to 75.3 µM), for the others: top-dose activity, negative = inhibition, hits mostly inhibitors; actives 7.3% (n = 220,000); Aldehyde dehydrogenase 1A1 (Homo sapiens), P00352; Purified ALDH1A1, NADH fluorescence, propionaldehyde substrate;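 note: potency is the fitted concentration of half-maximal effect; plate controls were no enzyme wells and a reference inhibitor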
HPGD inh = qHTS Assay for Inhibitors of HPGD (15-Hydroxyprostaglandin Dehydrogenase) | 15-hydroxyprostaglandin dehydrogenase [NAD(+)] (Homo sapiens), P15428 | purified HPGD, NADH fluorescence kinetic, PGE2 substrate | Potency, µM, for inactives: at the highest dose activity change, negative = inhibition, actives largely listed as inhibitors | actives 4.3% (n = 150,000); note: potency is the fitted concentration of half-maximal effect
Target sequence (P15428 whole entry, looked up): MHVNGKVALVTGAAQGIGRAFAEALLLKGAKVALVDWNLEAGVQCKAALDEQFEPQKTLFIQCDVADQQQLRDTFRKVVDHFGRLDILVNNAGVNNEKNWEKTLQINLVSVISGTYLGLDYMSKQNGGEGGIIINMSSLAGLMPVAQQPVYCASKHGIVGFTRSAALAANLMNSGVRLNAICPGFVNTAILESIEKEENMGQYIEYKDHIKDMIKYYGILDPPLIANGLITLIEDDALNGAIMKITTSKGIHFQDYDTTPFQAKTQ
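20 nM HPGD preincubated 15 min at room temperature with compound in 50 mM Tris-HCl pH 8, 0.01% Tween 20. Started with 1 mM NAD+ and 30 uM prostaglandin E2; NADH fluorescence (360/450 nm) read 5 times over 30-s intervals, last minus first.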
PNC inhibitor = High Content Assay for Compounds that inhibit the Assembly of the Perinucleolar Compartment. PC3M PTB-GFP, PNC prevalence imaging, 16 h; stronger effect = lower value. activity change (PNC), negative = inhibition, % at 10 µM. actives 3.1% (n = 140,000);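 active = readout at or below -70, meaning at least 70% loss of cells showing the perinucleolar compartment, a nuclear body marking cancer cells; inconclusive = readout between -30 and a set limit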;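 note: plate controls were DMSO wells for no effect and camptothecin positive control wells for full effect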
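PC3M cells stably expressing PTB-GFP, 750–1000 cells/well, treated 16 h at 37 °C with compound (23 nl of library stock), in duplicate. After paraformaldehyde fixation and Hoechst stain, imaged at 20x; PNC prevalence scored by image analysis.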
* hit, by the source's call; u = inconclusive; x = no result given; [ ] = dose if it differs, or a comment. Unless noted, calls come from the whole dose curve; as a rule, active = well fitted inhibition curve with a large enough effect (not every such curve was filed as active); inconclusive = small, poorly fitted or top-dose-only effect, or another doubt; inactive = no such curve, though single readings can be large or run the other way. Unless noted, % is set by controls: 0 for no effect and ±100 for the full control effect.

SMILES | JMJD2E inh | ALDH1A1 block | HPGD inh | PNC inhibitor
COc1ccccc1NNC(=O)c1cccnc1Oc1ccccc1 | -1% | 14µM* | x | x
O=C(CN1N=C(c2ccccc2)CCC1=O)NCCCN1CCc2ccccc2C1 | -4% | 10% | 0% | -24
CCOC(=O)C1CCCN(C(=O)c2cc(-c3ccc(C)cc3)on2)C1 (stereo unspecified) | -2% | -8% | 16µM* | 5
Cc1cccc(C(=O)NC(=S)NNC(=O)COc2c(C)cccc2C)c1 | 6% | u | -4% | -3
Cc1ccc(NC(=O)CN(C)CC(=O)Nc2ccccc2-c2ccccc2)cc1 | -4% | 14µM* | x | x
COc1ccc(CC(=O)NCC(=O)N/N=C(/C)c2ccco2)cc1 | 9% | -1% | x | x
CCOc1ccc(C(C)=O)cc1COC(=O)C1=COCCO1 | -29% | 14µM* | -18% | 21
CN(C)c1nc(NS(=O)(=O)c2ccc(Cl)cc2)nc(N(C)C)n1 | 12% | 2% | -2% | -121*
CC(C)(C)c1nnc(N/N=C/c2ccccc2)n(N)c1=O | -5% | 7% | -2% | u
N#Cc1ccc(Oc2ccc(NC(=O)C3CC=CCC3C(=O)O)cc2)cc1 (stereo unspecified) | -5% | 0.5µM* | x | x
COc1nc(N/N=C/c2ccc(-c3ccccc3[N+](=O)[O-])o2)nc(N2CCOCC2)n1 | 6% | 8.9µM* | -14% | -5
CCOc1ccc(C(=O)NCC(c2cccs2)N(C)C)cc1 (stereo unspecified) | 7% | -4% | -32% | 10
Cc1ccc(Oc2c(C=O)c3ccccc3n2C)cc1 | -8% | -4% | -7% | 94
Cc1cccc(C)c1Nc1nnc(SCc2nc3ccccc3c(=O)[nH]2)s1 | 8% | -4% | -10% | -118*
NC1CCN(c2c(F)cc3c(=O)c(C(=O)O)cn(C4CC4)c3c2Cl)C1 (stereo unspecified) | -1% | 19% | x | x
C#CCOC(=O)CCC(=O)NCCc1ccccc1 | -3% | 10µM* | -16% | 7
O=c1[nH]c2c(cnn2-c2ccc(Cl)cc2)c(=O)n1-c1cccc(Cl)c1 | -3% | 5% | x | x
COc1ccc(C(C)=O)cc1CSc1nnc(-c2ccc(Cl)cc2)n1-c1ccccc1 | -4% | 10µM* | -23% | -12
O=[N+]([O-])c1ccc(Cl)c(/C=N/n2c(COc3ccccc3)n[nH]c2=S)c1 | -9% | 14µM* | 8.9µM* | 15
COc1cccc(OC)c1NC(=O)CN1CCC(NC(=O)c2cccc(F)c2)CC1 | 14% | 40µM* | -13% | u
COc1ccc(N/C=C/C(=O)C(F)(F)F)cc1 | -3% | -6% | -1% | -23
c1ccc(C[n+]2csc3ccccc32)cc1 | u | 2.2µM* | 14µM* | 32
COc1ccc(C(C)=O)cc1CSc1nnc(Nc2ccccc2)s1 | 12% | u | 25µM* | 4
CN(c1ccccc1C(=O)Nc1ccc(S(=O)(=O)N2CCCC2)cc1)S(C)(=O)=O | -1% | 13µM* | -12% | 31
O=C(N/N=C/c1cccs1)c1cccc(NC(=O)c2ccccc2Cl)c1 | -6% | 16µM* | -15% | 16
SMILES | JMJD2E inh | ALDH1A1 block | HPGD inh | PNC inhibitor
CO[C@@H]1COC(=O)CCC[C@@H](C)[C@H](OC)COC(=O)[C@H](Cc2ccccc2)NC(=O)C/C=C\[C@H]1C | x | 0.016µM* | x | x
CS(=O)(=O)N1N=C(c2cccs2)CC1c1ccc(Cl)o1 (stereo unspecified) | 1% | -15% | x | x
Cc1cc2cc(C(c3nnnn3C3CCCC3)N(Cc3cccnc3)Cc3ccco3)c(=O)[nH]c2cc1C (stereo unspecified) | -8% | 14µM* | u | 11
FC(F)(F)c1ccccc1-c1nc(NC2CC2)c2ccccc2n1 | x | -17% | x | x
CC(C)=C1C(=O)NN(c2ccc(C)c(Cl)c2)C1=O | 2% | 10% | 16µM* | -18
CCOC(=O)C1(C)C=C(Nc2ccc(NC(C)=O)cc2)C(=O)N1c1ccc(NC(C)=O)cc1 (stereo unspecified) | -5% | x | x | x
C=CCNC(=O)CC(=O)N/N=C/c1cccs1 | -6% | -1% | x | x
CC(C)c1ccc(NC2(C#N)C(=O)Nc3ccccc32)cc1 (stereo unspecified) | 1% | u | -16% | u
COc1ccccc1-c1nc2ccccc2nc1-c1ccccc1OC | -11% | u | -8% | -12
CCCOc1ccc(/C=c2\sc3nc(-c4ccco4)nn3c2=O)cc1OCC | -6% | -5% | -17% | -5
Cc1nc(SCc2cccc(F)c2)c2oc3ccccc3c2n1 | 11% | x | x | x
CC/C=C1/OC(=O)c2ccccc21 | x | u | -7% | x
Cc1cccn2c(CN(C)CCC3CCCCO3)c(C(=O)N3CCCCC3)nc12 (stereo unspecified) | -2% | 3.2µM* | x | x
COc1cccc(-c2cc(=O)c3cc(O)ccc3o2)c1 | 55% | -1% | -15% | x
O=[N+]([O-])c1cccc(P(=O)(O)c2cccc([N+](=O)[O-])c2)c1 | -3% | x | x | x
Cn1c(=O)c(-c2ccc(Cl)cc2)nc2cnc(Oc3cccc(Cl)c3)nc21 | x | -14% | x | x
CCC(=Cc1ccc(CC)cn1)CC | u | 5% | x | x
CCCOc1ccc(C(=O)CCNc2cccc(Cl)c2)cc1 | -6% | 7.9µM* | x | x
COc1cc(-c2nc(S(=O)(=O)c3ccc(Cl)cc3)c(N3CCOCC3)o2)cc(OC)c1OC | -10% | 1µM* | -11% | 67
Clc1ccc(-c2ccc(C=Nc3ccc(N4CCOCC4)cc3)o2)c(Cl)c1 | -27% | -4% | x | x
Cc1ccc(CSc2nnc(Nc3ccc(C)cc3)s2)cc1 | 12% | u | -15% | 47
Cc1c(CN(C)C(=O)/C=C/c2ccc([N+](=O)[O-])cc2)cnn1C | -6% | 2% | -9% | u
O=C(c1cc(-c2ccc3c(c2)OCO3)on1)N1CCOCC1 | 0% | -2% | 32µM* | -23
COc1ccc(CCNC(=O)CSc2nncn2N)cc1OC | 3% | u | -12% | -82*
COc1ccc(CNc2ccc(C)c(C)c2)c(OC)c1OC | -5% | 13µM* | x | x
COc1ccnc(N2CCN(c3ccc(Cl)cc3)CC2)c1C#N | u | 13µM* | u | u
Nc1nc(O)c2ncn([C@H]3CC[C@@H](CO)O3)c2n1 | 2% | 4% | -14% | x
COCC1CCN(Cc2nc(-c3cccs3)no2)C1 (stereo unspecified) | 1% | 28µM* | x | x
